About 5,700 (36%) of roughly 16,000 compounds were called active. Not shown: some 24% with an inconclusive outcome. The list shows a part of the results. Values without a mark were called inactive. The call rests on the fitted dose curve; in most records, active means well fitted curve in the direction sought with a large enough effect; inconclusive means small, poorly fitted or top-dose-only effect, or effect the other way; inactive means no such curve, though single readings can be large or run the other way.
Biological target: Cytochrome P450 1A2 (Homo sapiens) (UniProt P05177)
Sequence (P05177 whole entry, looked up): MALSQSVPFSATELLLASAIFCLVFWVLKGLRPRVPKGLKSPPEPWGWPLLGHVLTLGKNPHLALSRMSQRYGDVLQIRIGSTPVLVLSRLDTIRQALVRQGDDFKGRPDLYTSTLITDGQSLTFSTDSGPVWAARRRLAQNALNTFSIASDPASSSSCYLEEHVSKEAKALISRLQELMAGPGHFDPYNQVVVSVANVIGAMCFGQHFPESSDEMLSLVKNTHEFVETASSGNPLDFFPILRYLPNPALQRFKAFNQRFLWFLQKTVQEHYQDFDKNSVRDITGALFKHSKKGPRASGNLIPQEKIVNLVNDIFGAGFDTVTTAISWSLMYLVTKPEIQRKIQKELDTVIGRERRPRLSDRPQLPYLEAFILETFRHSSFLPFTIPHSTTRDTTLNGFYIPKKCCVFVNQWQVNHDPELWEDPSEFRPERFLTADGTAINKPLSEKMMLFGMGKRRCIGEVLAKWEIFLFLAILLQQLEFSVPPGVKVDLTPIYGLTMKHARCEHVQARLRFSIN
Experiment: Cytochrome panel assay with activity outcomes
Conditions: recombinant CYP, pro-luciferin dealkylation, luminescence, p450-cyp1a2; series mostly up to 57.1 µM; activity, negative = inhibition: at the top concentration
On the % scale 0 is the no-effect control and ±100 the full control effect.

Row | Structure (SMILES) | activity, negative = inhibition | AC50
1 | O=C1CCC(c2ccc(-n3ccnc3)cc2)=NN1 | – | 0.158 µM (active)
2 | Oc1ccc2ccccc2c1/C=C\c1ccc2c(Br)cc(Br)c(O)c2n1 | – | 3.98 µM (active)
3 | C=CCN(CC=C)CC(O)Cn1c2ccccc2c2ccccc21 (configuration not stated) | – | 2 µM (active)
4 | Cc1c(OC(=O)c2ccc([N+](=O)[O-])cc2)c2c(c[n+]1C)COC(C)(C)OC2 | – | 17.8 µM (active)
5 | CN(C)C(=O)c1ccc(-c2ccc3ncnc(NCc4ccccc4)c3c2)cc1 | – | 15.8 µM (active)
6 | O=C(O)CCc1c2ccc(=O)c(O)c-2oc2c(O)c(O)ccc12 | -3.96% [at 2.29 µM] | –
7 | C[C@H](N[C@@H](C)COc1ccccc1)[C@H](O)c1ccc(O)cc1 | – | 5.01 µM (active)
8 | Cc1ccc2nc(-c3ccc(NC(=O)Cc4cccs4)cc3)[nH]c2c1 | – | 0.631 µM (active)
9 | CCc1ccc(C(C(=O)NCc2ccc(OC)cc2)N(CCOC)C(=O)Cc2cccs2)cc1 (configuration not stated) | -19.9% | –
10 | CCc1c(C(=O)NCc2ccc3c(c2)OCO3)[nH]c(C)c1C(C)=O | – | 3.16 µM (active)
11 | CC(=O)c1cn(CCCCCCCCCCn2cc(C(C)=O)c(=O)[nH]c2=O)c(=O)[nH]c1=O | 7% | –
12 | O=S(=O)(c1ccc(Cl)cc1)c1cnc(-c2cccnc2)nc1-c1ccccc1 | -29.7% | –
13 | Cn1cc(/C=N/n2cnc3sc4c(c3c2=O)CCCC4)c2ccccc21 | – | 14.1 µM (active)
14 | O=C(NC12CC3CC(CC(C3)C1)C2)C12CC3CC(C1)CC(n1cnc(Cl)n1)(C3)C2 | -11.9% | –
15 | CCOc1ccc2ccccc2c1C(=O)N[C@@H]1C(=O)N2[C@@H]1SC(C)(C)[C@@H]2C(=O)O | -7.02% [at 25.6 µM] | –
16 | CCc1nnc(NC(=O)CSc2nc(C3CCCCC3)nc3ccccc23)s1 | -11.1% | –
17 | Cc1cccc(CNc2ccnc(-c3ccccc3Cl)n2)c1 | – | 1.58 µM (active)
18 | NC[C@H](O)C1CCCCCCC1 | -18.7% | –
19 | CN(C)c1ncc2ncc(=O)n(C)c2n1 | – | 6.31 µM (active)
20 | CC(C)(C)c1cc(C(=O)O)c(CN2CCCCC2)o1 | -9.17% | –
21 | CCc1cccc(NC(=O)CN(C)S(=O)(=O)c2cnc[nH]2)c1 | – | inactive
22 | O=S(=O)(O)c1ccc(-c2nnc(-c3ccccn3)nc2-c2ccc(S(=O)(=O)O)o2)o1 | -8.46% [at 11.4 µM] | –
23 | COC(=O)[C@@H]1[C@@H](O)[C@]2(O)c3ccccc3O[C@]2(c2ccccc2)[C@H]1c1ccccc1 | -6.42% [at 11.4 µM] | –
24 | O=C1CSC(c2ccccn2)N1c1ccc(Cl)c(Cl)c1 (configuration not stated) | – | 10 µM (active)
25 | COc1cc2c(c(O)c1OC)C(=O)C(OC)CCC2 (configuration not stated) | – | 12.6 µM (active)

Row | Structure (SMILES) | activity, negative = inhibition | AC50
26 | CC(C)(C)N(NC(=O)Nc1ccccc1)C(=O)c1ccccc1Cl | 5.62% | –
27 | Nc1nonc1-c1nc2ccccc2n1Cc1ccc(F)cc1Cl | – | 0.2 µM (active)
28 | N#Cc1cccc(NC(=O)N2CCCC3(CCN(C(=O)c4csnn4)CC3)C2)c1 | 10.4% | –
29 | O=C(C[C@@H]1C=Cc2ccccc2N1C(=O)c1ccccc1)c1ccccc1 | -23.2% [at 2.29 µM] | –
30 | O=c1ccnc(SCc2ccc(Cl)cc2)[nH]1 | -17.6% [at 11.4 µM] | –
31 | CCN1CCc2c(sc(N)c2C(N)=O)C1 | -10% | –
32 | CC(C)COP(=O)(c1ccc(N(C)C)cc1)C(O)c1ccccc1F (configuration not stated) | -15.4% | –
33 | COc1ccccc1CN1CCC2(CCNCC2)CC1 | -5.13% | –
34 | CC1CCN(CCCn2c(=S)[nH]c3ccc(N4CCOCC4)cc3c2=O)CC1 | -26.7% | –
35 | COc1ccc(C(C(=O)Nc2ccc(F)cc2)N(C(=O)Cn2nnc3ccccc32)C2CC2)cc1 (configuration not stated) | -13.1% | –
36 | OC[C@@H]1O[C@@H](N2CCN([C@@H]3O[C@@H](CO)[C@@H](O)[C@H](O)[C@H]3O)CC2)[C@@H](O)[C@H](O)[C@H]1O | -9.68% [at 2.29 µM] | –
37 | C=C(C)COc1ccc(-c2n[nH]c(C)c2-c2ccc(OC)cc2)c(O)c1 | – | 14.1 µM (active)
38 | COc1cccc(Cn2c(=O)cnc3cnc(N(C)C)nc32)c1 | – | 6.31 µM (active)
39 | Nc1nc(Br)c2ccccc2c1-c1ccc(F)cc1 | – | 1.26 µM (active)
40 | CCOc1ccc(-c2nnc3n2N=C(c2ccc(OC)cc2)CS3)cc1 | – | 3.55 µM (active)
41 | O=C1CC(N2CCN(C(c3ccccc3)c3ccccc3)CC2)C(=O)N1Cc1ccc(N2CCCC2=O)cc1 (configuration not stated) | 0.781% | –
42 | CO[C@H]1COC(=O)[C@H](C)NC(=O)C/C=C\[C@@H](C)[C@@H](NS(=O)(=O)c2ccc(C)cc2)COC(=O)C/C=C\[C@@H]1C | -0.0135% [at 11.4 µM] | –
43 | COC(=O)[C@@H]1CC[C@H](C)[C@@H](c2ccc(C)cc2)N1C(=O)c1ccc(/C=N\O[C@@H]2O[C@H](COC(C)=O)[C@H](OC(C)=O)[C@H](OC(C)=O)[C@H]2OC(C)=O)cc1 | -1.33% [at 11.4 µM] | –
44 | CC(C)(C)c1ccc(C(=O)c2c[nH]c(C(=O)NCCCn3ccnc3)c2)cc1 | – | 5.62 µM (active)
45 | NC(=O)CNC(=O)[C@@H]1CC2(CC(c3cccc([N+](=O)[O-])c3)=NO2)CN1C(=O)c1ccccc1 (some centres not stated) | 15.4% | –
46 | COc1ccc(OC)c(NC(=O)[C@H]2CC=CC[C@H]2C(=O)O)c1 | -20.7% | –
47 | Cc1ccc(CSc2nc3c(c(SCC(=O)O)n2)CCCC3)cc1 | -2.42% | –
48 | CC(C)C12CC[C@@]3(CC[C@H]4[C@@](C)(CCC[C@]4(C)C(=O)O)[C@@H]3C1)[C@@H](CN)C2 | -4.02% [at 11.4 µM] | –
49 | CCNC(=S)NNC(=O)CCn1c2ccccc2c2ccccc21 | – | 2.82 µM (active)
50 | CN(C)S(=O)(=O)c1ccc2c(c1)/C(=C/c1cc3c([nH]1)CCCC3)C(=O)N2 | – | 0.316 µM (active)

Row | Structure (SMILES) | activity, negative = inhibition | AC50
51 | COc1ccc(NC(=O)CSc2nnc(C3CC3)n2-c2ccccc2)cc1 | -16.2% | –
52 | O=C(NC(=S)N(Cc1ccccc1)Cc1ccccc1)c1ccccc1F | – | 11.2 µM (active)
53 | Clc1ccc(Cc2nc(-c3cccnc3)no2)cc1 | – | 1 µM (active)
54 | CCC[C@@H]1C[C@@]1(CCC)C(NC(=O)c1ccc(-c2ccccc2)cc1)c1cccc(Cl)c1 (some centres not stated) | -2.6% | –
55 | CCNC(=S)N1CC(C)OC(C)C1 (configuration not stated) | -21.6% | –
56 | COc1ccc(Oc2ncc3nc(C)c(=O)n(C)c3n2)cc1 | – | 12.6 µM (active)
57 | Cl/C(=C\n1cncn1)c1ccc(Cl)cc1Cl | – | 0.0631 µM (active)
58 | CC1=C(C(=O)OCc2ccccc2)C(c2ccccc2)NC(=O)N1CCCCCC(=O)O (configuration not stated) | – | 20 µM (active)
59 | O=C(N/N=C\c1cccc(O)c1)c1ccncc1 | -15.7% [at 11.4 µM] | –
60 | CCCN(CCC)CCCNS(=O)(=O)c1cc(Br)cc2c1N(C(C)=O)CC2 | -17.8% | –
61 | C[N+](C)(C)CCCSc1nc2ccccc2[nH]1 | -15.1% [at 11.4 µM] | –
62 | CSc1nc2c(c(C(F)(F)F)n1)CC(C)CC2 (configuration not stated) | – | 25.1 µM (active)
63 | O=C(Cn1c(C(F)(F)F)nc2ccccc21)c1ccc(F)cc1 | -27.8% | –
64 | COC(=O)c1c(NC(=O)CC2Nc3ccccc3NC2=O)sc(C)c1C (configuration not stated) | – | 10 µM (active)
65 | O=C(Nc1ccc(Cl)cc1)c1cnc(-c2ccccc2)nc1-c1ccccc1 | – | 0.708 µM (active)
66 | COc1cccc([C@@H]2Oc3ccc(OC)cc3/C(=N/O[C@@H](C)CN3CCCc4nc(C)c(C)cc43)[C@@H]2O)c1 | 2.03% [at 11.4 µM] | –
67 | COc1ccccc1-c1nc(N(C)C)c2ccccc2n1 | – | 0.398 µM (active)
68 | CC1=CC(=O)C=CC1(C)C(Cl)(Cl)Cl (configuration not stated) | -2.86% | –
69 | CN(C)c1ccc(-c2nc(-n3ccnc3)c3ccccc3n2)cc1 | – | 0.316 µM (active)
70 | COC(=O)C/C=C\[C@@H](C)[C@@H](/C=N\OC[C@@H](O)COCc1ccco1)OC | -1.53% [at 11.4 µM] | –
71 | COc1cc(C(=O)NCCC(=O)NCc2ccc3c(c2)OCO3)cc(OC)c1OC | – | 20 µM (active)
72 | CSc1cccc(NC(=O)Nc2ccc(Cl)cc2)c1 | – | 5.01 µM (active)
73 | c1ccc2c(CN3CCN(Cc4c[nH]c5ccccc45)CC3)c[nH]c2c1 | -18.1% [at 2.29 µM] | –
74 | CC(C)(C)CC(C)(C)c1cc(O)c(O)c(CN2CCCCC2)c1 | -0.989% [at 11.4 µM] | –
75 | CC(CCN)(CCN)[N+](=O)[O-] | -10.4% [at 11.4 µM] | –

Row | Structure (SMILES) | activity, negative = inhibition | AC50
76 | CCOC(=O)C1=C(C)N=C2c3ccccc3C(=O)C2C1c1ccc(C)cc1 (configuration not stated) | – | 3.16 µM (active)
77 | CC1CCN(C(=O)Nc2ccc3nsnc3c2)CC1 | – | 11.2 µM (active)
78 | O=C(c1ccccc1)[C@@H]1O[C@H]1c1ccc(-c2ccccc2)cc1 | – | 6.31 µM (active)
79 | CCCC[C@@H]1C[C@H]1C(NC(=O)c1cccs1)c1ccc(Cl)cc1 (some centres not stated) | – | 1 µM (active)
80 | COC(=O)CNC(c1ccccc1Cl)c1cc(Br)ccc1NC(=O)CCN1CCOCC1 (configuration not stated) | -12.6% | –
81 | N#C[C@@H](N=Nc1ccccc1C(=O)O)C(N)=O | -8.23% [at 11.4 µM] | –
82 | NC(N)=N/N=C(/c1ccccc1)c1ccc(O)cc1O | – | 3.16 µM (active)
83 | COc1cccc(Nc2ncc3nc(CCc4ccccc4)c(=O)n(CCC#N)c3n2)c1 | -9.26% | –
84 | CCn1ncc(/C=C/C(=O)NCc2cn(C)nc2C)c1C | 2.23% | –
85 | CC1=C(C#N)C(Nc2ccc(Cl)cn2)(C(F)(F)F)C(=O)N1 (configuration not stated) | -10.6% | –
86 | O=C(O)CCCSc1ccccc1 | -11.7% [at 11.4 µM] | –
87 | NC(N)=N/N=C\c1ccc(C2CCNCC2)cc1 | -12% [at 2.29 µM] | –
88 | COCC(=O)N1CCC2(CCCN(C(=O)Nc3ccc(OC)cc3)C2)CC1 | -12% | –
89 | S=C(CSc1ccccc1)Nc1cccc2ccccc12 | – | 1.26 µM (active)
90 | Cc1ccc(C(=O)Nc2ccccc2Oc2ccccc2)cc1[N+](=O)[O-] | – | 12.6 µM (active)
91 | COc1ccc(N2CC(C(=O)Nc3cc(C)on3)CC2=O)cc1 (configuration not stated) | -2.16% | –
92 | COc1ccc(C(=O)N2CCC3(CC2)CN(C(=O)NC(C)C)C3)cc1 | -6.35% | –
93 | c1ccc2oc(C3=NCCN3)cc2c1 | – | 5.01 µM (active)
94 | CCNc1ncc2nc(C)c(=O)n(C3CC3)c2n1 | – | 5.01 µM (active)
95 | O=C(c1cccs1)N1CCN(C(=O)C(c2ccccc2)c2ccccc2)CC1 | -5.01% | –
96 | Oc1cccnc1CN1CCCCC1 | -14.4% [at 11.4 µM] | –
97 | Cc1nnc(SCc2nc(N)nc(Nc3ccccc3)n2)s1 | – | 4.47 µM (active)

Source: PubChem BioAssay AID1851 (National Center for Advancing Translational Sciences (NCATS), 2009)
